Here are results for 94 compounds from PubChem BioAssay AID1619 (SRMLSC, 2009).

SMILES strings stand for the structures. Among all 220,000 compounds or so, about 830 (0.38%) were called active.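 Rule for the calls: active = compound inhibiting the enzyme by more than half at any dose during confirmatory dose-response retesting; inconclusive = strong single-dose inhibitors picked by rank but not retested; inactive = the rest.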 Only a sample is shown. Measured potencies and affinities stand elsewhere.

One may read the inhibition as the relative decrease from the control value, in per cent.

For this experiment, the target named is Leucine aminopeptidase (Plasmodium falciparum (isolate 3D7)) (UniProt Q8IL11). Put plainly: P. falciparum M17LAP inhibitors, primary screen, biochemical, fluorogenic H-Leu-NHMec substrate, 1536-well (AID 1619).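 Note: plate controls were full reaction with DMSO carrier for no effect and no enzyme background for full effect.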 The settings on record: recombinant M17LAP, H-Leu-NHMec fluorogenic kinetic assay; at 30 µM; stronger effect = higher value.
Chain of Leucine aminopeptidase (Plasmodium falciparum (isolate 3D7)) (Q8IL11 whole entry, looked up): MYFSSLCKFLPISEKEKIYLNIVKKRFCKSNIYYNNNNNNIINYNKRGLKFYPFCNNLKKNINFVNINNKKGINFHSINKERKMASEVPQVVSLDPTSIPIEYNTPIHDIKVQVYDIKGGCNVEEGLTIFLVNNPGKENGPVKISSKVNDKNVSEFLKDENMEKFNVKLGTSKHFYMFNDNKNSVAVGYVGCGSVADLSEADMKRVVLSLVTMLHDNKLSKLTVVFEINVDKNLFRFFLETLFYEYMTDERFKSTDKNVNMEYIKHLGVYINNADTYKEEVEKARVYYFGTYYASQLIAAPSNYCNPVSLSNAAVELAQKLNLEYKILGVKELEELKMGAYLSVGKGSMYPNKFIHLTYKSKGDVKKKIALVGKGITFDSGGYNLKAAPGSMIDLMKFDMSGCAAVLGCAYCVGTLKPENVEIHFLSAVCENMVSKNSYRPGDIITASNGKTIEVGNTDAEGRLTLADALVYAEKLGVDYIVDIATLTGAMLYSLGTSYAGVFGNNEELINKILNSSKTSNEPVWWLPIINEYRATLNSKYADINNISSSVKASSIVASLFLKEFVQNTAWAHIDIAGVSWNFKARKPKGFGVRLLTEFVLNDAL
On to `O=C(N/N=C\c1ccc2c(c1)OCO2)c1ccco1`, for which the inhibition was 26.4% (inactive).

For `Nn1cnnc1SCC(=O)Nc1ccc(C2CCCCC2)cc1`, the inhibition was -2.76% (inactive).

On to `CCCCOc1ccc(C(=O)O)cc1`, for which the inhibition is 23.4% (inactive).

With `O=C(CSCCO)Nc1ccc(C2CCCCC2)cc1`, the inhibition was 6.11% (inactive).

Take `CCOc1ccc(NC(=O)CCC(=O)O)cc1`: the inhibition is 18% (inactive).

As for `CCCc1nnc(SCC(=O)Nc2ccc(OCC)cc2)n1N`, the inhibition was 30.4% (inactive).

As to `CCn1nnnc1SCC(=O)Nc1ccc(OCc2ccccc2)cc1`, the inhibition is 4.99% (inactive).

Consider `CCCCOc1ccc(CC(=O)NCC(=O)O)cc1`, for which the inhibition is 4.31% (inactive).

In the case of `CCOc1ccc(OCC)c(NC(=O)CSCC(=O)O)c1`, the inhibition was 2.8% (inactive).

As for `O=C(Nc1nc2ccsc2c(=O)s1)c1ccco1`, the inhibition was 2.03% (inactive).

`COc1cc(/C=N/NC(=O)c2ccccc2Cl)ccc1Oc1ccc([N+](=O)[O-])cn1`: the inhibition is 3.71% (inactive).

For the compound `COC(=O)c1ccccc1NC(=O)c1ccccc1N(C)S(=O)(=O)c1ccccc1`, the inhibition is -2.99% (inactive).

In the case of `CCN(C(=O)CCc1nc(-c2ccc(OC)cc2)no1)c1cc(OC)ccc1OC`, the inhibition was -5.65% (inactive).

For the compound `Cc1ccc(S(=O)(=O)N(C)CC(=O)OCC(=O)NC(c2ccccc2)c2ccccc2)cc1`, the inhibition is 11.4% (inactive).

Take `Cc1ccc(-c2ccc(/C=N/NC(=O)c3ccccc3O)o2)cc1`: the inhibition was 3.44% (inactive).

Turning to `COc1ccc(C(=O)Nc2nc3cc4c(cc3s2)OCCO4)c(OC)c1`, the inhibition is -6.2% (inactive).

In the case of `Cc1ccc(NC(=O)NCc2ccccn2)cc1`, the inhibition was 5.76% (inactive).

Take `CC(C)(C)c1cc(CCC(=O)NN)cc(C(C)(C)C)c1O`: the inhibition is -14% (inactive).

For the compound `COc1ccc(C(=O)NC(=S)NNC(=O)Cc2cccs2)cc1`, the inhibition is 41.2% (inactive).

Turning to `CC(C)(C)c1cc(CCC(=O)NNC(=O)c2ccco2)cc(C(C)(C)C)c1O`, the inhibition is -5.01% (inactive).

With `COc1ccc(C(=O)NC(=S)NNC(=O)COc2ccccc2)cc1`, the inhibition is 1.34% (inactive).

As to `CC(=O)NC(=S)NNC(=O)CCc1ccccc1`, the inhibition was 21.3% (inactive).

In the case of `Cc1ccc(C(=O)NNC(=S)NC(=O)COc2ccccc2)cc1`, the inhibition was 16.5% (inactive).

For `O=C(Cc1cccs1)NNC(=S)NC(=O)c1ccc(F)c(F)c1`, the inhibition is 7.14% (inactive).

Turning to `O=C(CCc1ccccc1)NNC(=S)NC(=O)c1ccc(Cl)cc1`, the inhibition was 92.7% (inactive).

For `CCOC(=O)N1CCC(N2C(=O)c3ccccc3C2Nc2ccc(S(=O)(=O)N3CCOCC3)cc2)CC1` (centres undefined), the inhibition is 2.69% (inactive).

With `Cc1cccc(NC(=O)CCCn2cc([N+](=O)[O-])cn2)n1`, the inhibition was -2.41% (inactive).

Regarding `COc1ccc(OC)c(NC(=O)CSCC(=O)O)c1`, the inhibition is 6.02% (inactive).

With `Cc1cc(C(=O)CCC(=O)N2CCN(S(=O)(=O)c3cccs3)CC2)c(C)s1`, the inhibition is 0.37% (inactive).

For the compound `CN1C[C@@H]2C[C@@H](c3cccn3-c3nccs3)N3CCC[C@@]23C1=O`, the inhibition was -0.22% (inactive).

Regarding `Cc1ccc(NC(=O)CN2CCCCCC2)cc1Br`, the inhibition was 9.91% (inactive).

`Cc1cc(C(=O)COc2ccccc2[N+](=O)[O-])c(C)n1-c1cccc(S(=O)(=O)N2CCOCC2)c1`: the inhibition was 2.08% (inactive).

As for `Cc1cc(C(=O)CCl)c(C)n1-c1cccc(S(=O)(=O)N2CCOCC2)c1`, the inhibition was 1.27% (inactive).

Turning to `CCSC1=C(C#N)C(c2ccccc2Cl)C(C(=O)c2cccs2)C(O)(C(F)(F)F)N1` (centres undefined), the inhibition is -2.94% (inactive).

As for `CCCNC(=O)NC(=O)CSc1ccc2c(c1)OCCO2`, the inhibition is -3.31% (inactive).

As for `O=C(CSc1ccc2c(c1)OCCO2)Nc1ncc(Cl)cc1Cl`, the inhibition is 33.8% (inactive).

For the compound `CC(Sc1ccc2c(c1)OCCO2)C(=O)Nc1ccc2c(c1)OCO2` (centres undefined), the inhibition is 31.4% (inactive).

For the compound `CC(Sc1ccc2c(c1)OCCO2)C(=O)Nc1ccc(N2CCOCC2)cc1` (centres undefined), the inhibition was -0.69% (inactive).

On to `CCOc1cc(S(=O)(=O)Nc2ccccc2CC)ccc1Cl`, for which the inhibition was 8.77% (inactive).

Take `O=C(CSc1nnc(NC2CCCCC2)s1)NCc1ccco1`: the inhibition is 1.38% (inactive).

For the compound `Cc1nnc(SCC(=O)NN2C(=O)NC3(CCCCC3)C2=O)s1`, the inhibition is 0.53% (inactive).

On to `Nc1nnc(SCC(=O)NN2C(=O)NC3(CCCCC3)C2=O)s1`, for which the inhibition is 28% (inactive).

For the compound `O=C(CSc1nnc(NC2CCCCC2)s1)NC1CCS(=O)(=O)C1` (centres undefined), the inhibition was 11.6% (inactive).

With `Cn1nc(C(=O)NNc2c(F)c(F)cc(F)c2F)c2ccccc2c1=O`, the inhibition was 10.2% (inactive).

Regarding `Cc1ccccc1Nc1nc(N)nc(CSc2nnnn2-c2ccccc2)n1`, the inhibition is 2.91% (inactive).

In the case of `CCCCn1nc(C(=O)Nc2cc(S(=O)(=O)N(C)C)ccc2C)c2ccccc2c1=O`, the inhibition was 0.9% (inactive).

Consider `CCCN(c1ccc(C(=O)OC)cc1)S(=O)(=O)c1ccccc1`, for which the inhibition was -1.32% (inactive).

For `Cc1cccc(Nc2nnc(SCC(=O)Nc3cccc(S(=O)(=O)N4CCCCC4)c3)s2)c1`, the inhibition is 33.5% (inactive).

Turning to `CC(=O)c1ccc(NC(=O)CSc2nnc(NC(=O)CN3CCOCC3)s2)cc1`, the inhibition is 28.4% (inactive).

On to `O=C(CSc1nnc(NC(=O)CN2CCOCC2)s1)Nc1ccccc1`, for which the inhibition is 27.4% (inactive).

In the case of `CCc1ccc(Nc2nnc(SCC(=O)Nc3ccc(C(=O)O)cc3)s2)cc1`, the inhibition was 33% (inactive).

As to `Cc1cccc(NC(=O)CSc2nnc(NC(=O)CN3CCCCC3)s2)c1`, the inhibition was 52.7% (inactive).

For `Cc1cccc(C)c1NC(=O)CSc1nnc(NC(=O)CN2CCOCC2)s1`, the inhibition was 24.1% (inactive).

On to `O=C(NCCN1CCN(c2ccccc2)CC1)c1ccc(NC(=O)C2CCCO2)cc1` (centres undefined), for which the inhibition is -5.43% (inactive).

Turning to `CC1=CC(C2CC(=O)N(c3ccccc3C)C2=O)CC2C(=O)N(c3ccccc3C)C(=O)C12` (centres undefined), the inhibition was 3.8% (inactive).

For `CC1=C(C(=O)OCC2CCCO2)C(c2ccncc2)C2=C(CC(C)(C)CC2=O)N1` (centres undefined), the inhibition was -16.9% (inactive).

Regarding `O=[N+]([O-])c1ccc2c(c1)C=C1CCCCC1(N1CCCCC1)O2` (centres undefined), the inhibition was 9.55% (inactive).

With `COc1ccc(/C=C2\SC(=O)N(CCn3cnnn3)C2=O)cc1`, the inhibition was -2.01% (inactive).

With `O=C(CN1CCN(Cc2ccc(F)cc2Cl)C1=O)NCCc1ccccc1`, the inhibition is 8.72% (inactive).

For `CC1CCCN(c2nc(NCc3ccco3)nc(N)c2[N+](=O)[O-])C1` (centres undefined), the inhibition was -3.16% (inactive).

For the compound `CCCC(=O)Nc1nnc(-c2ccco2)s1`, the inhibition is -4.22% (inactive).

On to `O=C(CCc1nc2ccccc2[nH]c1=O)OCC(=O)c1cccc2ccccc12`, for which the inhibition is -3.73% (inactive).

With `Cc1ccc(SCc2[nH]nc3c2C(c2ccco2)C(C#N)=C(N)O3)cc1` (centres undefined), the inhibition was 44.8% (inactive).

Turning to `CCCc1[nH]nc2c1C(/C(C)=C/c1ccccc1)C(C#N)=C(N)O2` (centres undefined), the inhibition was 6.81% (inactive).

As for `Cc1[nH]nc2c1C(c1ccco1)C(C#N)=C(N)O2` (centres undefined), the inhibition was 6.22% (inactive).

Consider `C/C(=C\c1ccco1)C1C(C#N)=C(N)OC2=C1C(=O)CC(C)(C)C2` (centres undefined), for which the inhibition is 5.9% (inactive).

As for `COc1cc(C(=O)NCC(c2cccnc2)N2CCN(c3ccc(F)cc3)CC2)cc(OC)c1OC` (centres undefined), the inhibition is -0.25% (inactive).

Consider `COc1ccc(CNC(=O)CN(Cc2ccccc2)S(=O)(=O)c2ccc(Cl)cc2)cc1`, for which the inhibition is -4.99% (inactive).

Turning to `O=C(c1ccc2c(c1)OCO2)C1CCCN(C(=O)C2CCOCC2)C1` (centres undefined), the inhibition is -3.38% (inactive).

In the case of `COCCCNC(NC(=O)c1ccc(Br)cc1)C(Cl)(Cl)Cl` (centres undefined), the inhibition is 0.25% (inactive).

With `NC(=O)[C@@H]1CC2(CC(c3cccc(NC(=O)[C@H]4CCC(=O)N4)c3)=NO2)CN1C(=O)c1ccc(Cl)cc1` (some centres undefined), the inhibition was 11.6% (inactive).

On to `COc1ccccc1NC(=O)NCc1nc(-c2ccc(C(F)(F)F)cc2)no1`, for which the inhibition is 0.03% (inactive).

On to `COc1cc(OC)cc(C(=O)Nc2ccc([N+](=O)[O-])cn2)c1`, for which the inhibition was 1.24% (inactive).

Consider `CN(C)c1ccc(C(=O)Nc2nnc(C3=COCCO3)o2)cc1`, for which the inhibition was 3.73% (inactive).

For `CCOc1ccc(NC(=O)C2CC(=O)N(C(C)C)C2)cc1` (centres undefined), the inhibition was 43.2% (inactive).

As for `C=CCOc1ccc(NC(=O)C2CC(=O)N(C(C)C)C2)cc1` (centres undefined), the inhibition was 27.3% (inactive).

Consider `CCOC(=O)c1c(C)n(C)c2ccc(OC(=O)c3ccc([N+](=O)[O-])cc3)cc12`, for which the inhibition was -6.49% (inactive).

Turning to `CCCc1cc(=O)[nH]c(Nc2ccc(Cl)cc2)n1`, the inhibition is 1.52% (inactive).

With `COc1ccc(Cc2nnc(Nc3ccc(Cl)cc3)[nH]c2=O)cc1`, the inhibition was -7.25% (inactive).

On to `COc1ccc(NC(=O)C2CCC(C)(C(=O)O)C2(C)C)cc1` (centres undefined), for which the inhibition is 14.3% (inactive).

`CC1(C(=O)O)CCC(C(=O)Nc2ccccc2)C1(C)C` (centres undefined): the inhibition was 1.51% (inactive).

For the compound `COc1cccc(NC(=O)c2ccc(NC(C)=O)cc2)c1`, the inhibition was 10.5% (inactive).

For `COc1ccc2cc(CCNC(=O)C(C)C)c(=O)[nH]c2c1`, the inhibition is 9.03% (inactive).

For the compound `COc1ccc(NC(=O)CN2CCC(C)CC2)cc1`, the inhibition was 32.1% (inactive).

Regarding `CCCNC(=O)COC(=O)c1cc(SC)ccc1Cl`, the inhibition was 6.08% (inactive).

For the compound `CSc1ccc(Cl)c(C(=O)NCc2ccco2)c1`, the inhibition was 14.1% (inactive).

On to `Cc1ccc(N=Cc2cc(C)n(C3CCCC3)c2C)cc1`, for which the inhibition is 3.83% (inactive).

Regarding `O=C(Nc1cc(F)cc(F)c1)c1ccc(NCCc2ccccc2)c([N+](=O)[O-])c1`, the inhibition is 5.14% (inactive).

As for `C=CCOC(=O)C1=C(C)Nc2[nH]c(=O)[nH]c(=O)c2C1c1ccccc1` (centres undefined), the inhibition was 16.9% (inactive).

As to `COc1ccc(Nc2nc3[nH]c(=O)cc(O)c3s2)cc1`, the inhibition is 23.2% (inactive).

For `N#C/C(=C/c1cn(CC(=O)O)c2ccccc12)C(=O)NCc1ccccc1`, the inhibition was 21.3% (inactive).

Take `N#C/C(=C/c1cn(CC(=O)O)c2ccccc12)C(=O)Nc1ccccc1`: the inhibition was 10.1% (inactive).

As to `Cc1cc2cc(C)c3nnc(SCC(=O)Nc4ccc(S(=O)(=O)N5CCCCC5)cc4)n3c2cc1C`, the inhibition was -1.16% (inactive).

Regarding `O=C(CCN1C(=O)c2ccccc2C1=O)Nc1cccc(S(=O)(=O)NC2=NCCC2)c1`, the inhibition is 22.4% (inactive).
